RE007 growth inh: qHTS Assay for Inhibitors of the HIV-1 protein Vpr; S. pombe RE007 Vpr strain, BacTiter-Glo ATP luminescence, 24 h; Potency, µM (titrated, usually from 92.2 µM), for the others: at the highest dose activity change, negative = less growth, actives largely listed as inhibitors; hit rate 0.21% among 360,000; AID 651644, 2012; active means well fitted falling curve with a large enough effect; inconclusive means small, poorly fitted or top-dose-only effect; inactive means no such curve, though single readings can be large or run the other way; further: nearly all actives have a fitted effect of over 50% in size
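Fission yeast strain RE007, carrying one chromosomally integrated HIV-1 vpr copy, was seeded at OD 0.01 in PMG+AL medium with 23 nL pinned compound. After 24 h at 30 °C and 99% humidity, viability was read by BacTiter-Glo luminescence.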
Sm TGR inh: qHTS Assay for the Inhibitors of Schistosoma Mansoni Peroxiredoxins | hit rate 3% among 360,000 | Potency, µM (titrated, usually from 114 µM), inactives show at the top dose activity change, negative = inhibition, most hits filed as inhibitors | AID 485364, 2010 | purified TGR, DTNB reduction, TNB absorbance 405 nm | Schistosoma mansoni thioredoxin glutathione reductase (TGR), Q962Y6; further: nearly all actives have a fitted effect of over 60% in size
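TGR 20 nM + NADPH 100 uM (dispensed conc.), cpd preinc 15 min RT; start with NADPH (500 uM addition) then DTNB (15 mM addition). Kinetic TNB absorbance, 405 nm filter. Four-parameter Hill fit across titration.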
MARV entry inh: qHTS for inhibitors of binding or entry into cells for Marburg Virus; Potency, µM (top dose mostly 37.8 µM), inactives show top-dose activity change, negative = inhibition, actives largely listed as inhibitors; hit rate 1.8% among 300,000; AID 540276, 2011; Marburg virus pseudotyped entry inhibition, cell reporter; calls by dose curve; tested in HEK293 cells
FMDV antiviral: High Throughput Screening for Foot and Mouth Disease Virus Antivirals | FMDV antiviral cell-based qHTS | Potency, µM (series often up to 57.9 µM), inactives show at the highest dose activity change, negative = inhibition, actives largely listed as inhibitors | hit rate 1.2% among 410,000; calls by dose curve; tested in HEK293T cells; further: read-out not given here; nearly all actives have a fitted effect of over 45% in size
Lassa entry inh: qHTS for Inhibitors of binding or entry into cells for Lassa Virus. Potency, µM (titrated, usually from 37.9 µM), for the others: at the top dose activity change, negative = inhibition, most hits filed as inhibitors. Lassa virus pseudotype entry inhibition, cell reporter. hit rate 1.2% among 300,000. AID 540256, 2011; calls by dose curve; tested in HEK293 cells; further: nearly all actives have a fitted effect of over 50% in size
HCV inhibitor: qHTS Assay for Inhibitors of Hepatitis C Virus (HCV); hit rate 3.4% among 340,000; Huh7.5.1 HCVcc-Cre infection, luciferase reporter, 44 h; AID 651820, 2012; Potency, µM (titrated, usually from 41.8 µM), for the others: at the highest dose activity change, negative = inhibition, usual class: inhibitors
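Seed cells (1,000/well) for 4 h; treat with compound and infect with HCVcc-Cre, moi about 0.5. Incubate 44 h, then detect luciferase activity.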
The depositor's hits bear a star; ? = inconclusive; / = no result given; [ ] = another dose, or the depositor's remark. Hits are enriched below; roughly 7.2% of the tested compounds scored in any of these assays. Unless noted, the call rests on the fitted dose curve; in most records, active means well fitted curve in the direction sought with a large enough effect; inconclusive means small, poorly fitted or top-dose-only effect, or another doubt; inactive means no such curve, though single readings can be large; an effect the other way counts as inactive or inconclusive. On the % scale 0 is the no-effect control and ±100 the full control effect; potency means the concentration at half of the fitted maximal effect.

SMILES	RE007 growth inh	Sm TGR inh	MARV entry inh	FMDV antiviral	Lassa entry inh	HCV inhibitor
CCOC(=O)Cn1cc(C(=O)c2cccs2)c2ccccc21	1.1%	3.3%	?	-1.4%	3.1%	8.91µM*
Cc1cc2oc3c(c(=O)c2cc1C)C1(C(=O)N(C)c2ccccc21)N(CCO)C3=O (stereo unspecified)	/	5.2%	20.7%[46.1 µM]	-0.2%	-1.2%[46.1 µM]	/
CC(C)(C)c1ccc(OCCCNCc2ccccc2)cc1	0.4%	-8.9%	?	0.1%	?	11.2µM*
CN1CCN(c2nc(-c3cccc([N+](=O)[O-])c3)nc3ccccc23)CC1	-8.4%	0.0%	?	-15.0%	?	?
CC1CN(c2ccc([N+](=O)[O-])cc2F)CCN1C(=O)c1ccco1 (stereo unspecified)	?	-4.3%	?	?	-13.4%	/
Cc1nc(S(=O)(=O)c2ccc(Cl)cc2Cl)nc2c1CCC2	-11.0%	25.1µM*	12.8%	14.7%	7.8%	13.8%
CCOC(=O)c1[nH]c2ccc(OC)cc2c1NC(=S)N1CCN(c2cccc(C)c2C)CC1	21.9%	-0.9%	2.24µM*	0.0%	?	10µM*
O=C(CNC(=O)c1cccc([N+](=O)[O-])c1)OCCCC(=O)c1ccc(F)cc1	-25.4%	/	/	-19.9%	/	8.9%
Cc1cc2c(NCCc3ccccc3)ncnc2s1	-15.6%	2.9%	7.08µM*	-19.7%	?	5.62µM*
Cc1ccc(C(=O)NC(N2CCCC2)C(Cl)(Cl)Cl)cc1 (stereo unspecified)	-0.7%	35.5µM*	?	19.0%	14.4%	-24.4%
COC(=O)N[C@@H](c1cccc(C)c1)C(C(C)=O)C(=O)OC (stereo partly specified)	/	/	-1.1%[14.2 µM]	/	/	/
CCC(=O)NC(c1ccc([N+](=O)[O-])cc1)c1c(O)ccc2ccccc12 (stereo unspecified)	-3.1%	-21.0%	-25.1%	0.0%	-15.5%	?
CCOC(=O)CSC1=C(C#N)C(c2ccc(Cl)cc2)CC(=O)N1 (stereo unspecified)	2.5%	?	/	-8.8%	/	?
Cc1nc(S(=O)(=O)c2cccc(Cl)c2)nc2c1CCC2	-5.0%	?	-26.9%	-6.9%	-3.4%	12.3%
CCOC(=O)CSC1=C(C#N)C(c2ccc3c(c2)OCO3)CC(=O)N1 (stereo unspecified)	6.8%	2.5%	15.8µM*	-27.7%	-29.5%	?
COc1ccccc1N1CCN(Cc2nc(-c3cc(OC)c(OC)c(OC)c3)no2)CC1	/	-22.3%	-19.6%[46.1 µM]	-26.4%	-17.3%[46.1 µM]	/
O=C(CCNc1ccc(Br)cc1)c1cccc([N+](=O)[O-])c1	?	0.398µM*	3.5%	11.4%	-14.8%	-17.1%
Cc1ccccc1-n1c(C)nnc1SCC(=O)NC1CCCc2ccccc21 (stereo unspecified)	/	-5.6%	?	12.7%	2.4%	-6.0%
Cc1cccc(Cn2cc(C(=O)Nc3ccc(F)c(C(F)(F)F)c3)ccc2=O)c1	/	1.1%	/	?	-22.7%[46.1 µM]	/
CC(C)Nc1ccc(Nc2ccccc2)cc1	?	8.91µM*	2.2%	25.0%	?	?
COc1ccc(NC(=S)NC(=O)c2csnn2)cc1	-12.7%	0.0%	-24.2%[46.1 µM]	28.5%	0.3%	6.6%
COc1ccc(OC)c(CN2CCOc3ccc(CN4CCC(O)(c5cccnc5)CC4)cc3C2)c1	/	/	/	0.1%	/	/
Cc1csc(NC(=O)CSc2nc3ccccc3c(=O)[nH]2)n1	45.6%	-7.4%	4.61µM*	-13.0%	?	29.2%
Cc1ccc(CONC(=O)c2cccc([N+](=O)[O-])c2)cc1	-7.4%	-23.4%	/	36.4%	/	?
COCCN(C)C(=O)c1cnn(-c2ncc3c(n2)-c2ccccc2CCC3)c1C1CC1	/	/	/	43.0%	/	/
SMILES	RE007 growth inh	Sm TGR inh	MARV entry inh	FMDV antiviral	Lassa entry inh	HCV inhibitor
COC1=C[C@H](C(=O)N2CCCC2)[C@H](C)[C@@H](c2ccccc2)CC1=O	/	/	2.0%[14.2 µM]	/	?	/
CCOC(=O)c1cccc(NC(=O)N2CCC(CN3CCCCCC3)CC2)c1	/	-29.1%	/	8.2%	29.7%[46.1 µM]	/
C=CCc1cc(C=C2C(=O)N(C)C(=O)N(C)C2=O)cc(OCC)c1OCc1ccccc1	-9.1%	31.6µM*	-28.7%	-28.9%	3.2%	16.1%
CC(=O)NC(c1ccccc1)c1cc([N+](=O)[O-])c2cccnc2c1O (stereo unspecified)	9.6%	-9.2%	?	-19.0%	?	?
CCOc1ccc(CN(C)C(=O)CCl)cc1	-11.8%	15.8µM*	11.2µM*	25.1µM*	?	?
COc1cc(/C=C2\SC(=S)N(CCC(=O)N3CCCCC3)C2=O)cc(OC)c1OC	-2.0%	-1.7%	?	28.2µM*	?	?
Brc1ccc2ncnc(NCc3ccccc3)c2c1	?	-2.4%	?	?	?	10µM*
COc1ccccc1C(=O)Nc1ccc2c(c1)CC1(C(=O)N(C)C(=O)N(C)C1=O)C1CCCN21 (stereo unspecified)	-4.1%	35.5µM*	16.6%[46.1 µM]	-8.3%	1.7%	1.9%
COc1ccc(NC(=O)C2CCN(S(=O)(=O)c3c(C)noc3/C=C/c3ccco3)CC2)cc1	/	-13.1%	8.7%[46.1 µM]	-24.1%	0.9%[46.1 µM]	/
O=C(NCc1ccco1)c1ccc2c(c1)N(Cc1ccc(Cl)cc1)C(=O)c1ccccc1S2(=O)=O	/	-3.8%	?	18.3%	-16.9%[46.1 µM]	/
Cc1noc(/C=C/c2ccco2)c1S(=O)(=O)N1CCC(C(=O)N2c3ccccc3CC2C)CC1 (stereo unspecified)	-24.4%	39.8µM*	7.6%	-5.1%	-28.7%	?
CCc1ccc(-n2c(=O)c3cccnc3n2CC(=O)N(CC)c2cccc(C)c2)cc1	/	0.9%	/	-16.2%	-26.0%[46.1 µM]	/
CN1CCC(N(C)C(=O)/C=C/c2cn(-c3ccccc3)nc2-c2cccs2)CC1	-2.6%	-3.4%	?	-27.2%	?	7.94µM*
CC1CC(N(C(=O)c2ccc(Cl)cc2)c2ccccc2)c2ccccc2N1C(=O)c1ccco1 (stereo unspecified)	12.9%	-0.8%	?	?	20µM*	10µM*
Cc1c(NC(=O)/C=C/c2cn(-c3ccccc3)nc2-c2ccc(F)cc2)c(=O)n(-c2ccccc2)n1C	3.0%	3.16µM*	-0.8%	-17.5%	/	11.2µM*
Cc1ccc(NC(=O)Cn2nnc(C(=O)NCCc3ccccc3)c2N)cc1	/	-9.1%	-30.4%[46.1 µM]	-3.9%	36.3%[46.1 µM]	/
Cc1cccc(CN2CCN(c3ccc(Cl)cc3)CC2)c1	-17.4%	4.4%	/	-13.8%	/	-13.5%
c1ccc(CCNc2ncnc3ccccc23)cc1	4.4%	4.9%	/	-41.7%	/	1.12µM*
COc1ccc(CNC(=O)[C@H](C)N2C(=O)N3CCc4c([nH]c5ccccc45)[C@@]3(C)C2=O)cc1OC	6.5%	8.2%	/	31.6µM*	/	3.55µM*
Cc1cccc(N2CCN(C(=O)c3cc4c(=O)n(C)c5ccccc5c4n3C)CC2)c1C	3.3%	1.7%	/	31.6µM*	/	0.4%
CC(C)(C)c1ccc(OCCCNC2CCCC2)cc1	10.8%	6.6%	6.31µM*	-16.7%	?	?
